Assay outcomes: PubChem BioAssay, National Center for Advancing Translational Sciences (NCATS)
Rows were chosen to be rich in hits. Some 18% of all compounds tested hit in one or more screens of this group.
RORg inh: qHTS for inhibitors of ROR gamma transcriptional activity | Drosophila S2 Gal4-RORgamma UAS-luciferase reporter, 20 h | Potency, µM (series often up to 53.6 µM), inactives show at the highest dose activity change, negative = inhibition, most hits filed as inhibitors | 310,000 compounds, 5.4% hits; note: potency is the fitted concentration of half-maximal effect; nearly all actives have a fitted effect of over 60% in size
Target sequence (P51450 whole entry, looked up, the tested form may be a part): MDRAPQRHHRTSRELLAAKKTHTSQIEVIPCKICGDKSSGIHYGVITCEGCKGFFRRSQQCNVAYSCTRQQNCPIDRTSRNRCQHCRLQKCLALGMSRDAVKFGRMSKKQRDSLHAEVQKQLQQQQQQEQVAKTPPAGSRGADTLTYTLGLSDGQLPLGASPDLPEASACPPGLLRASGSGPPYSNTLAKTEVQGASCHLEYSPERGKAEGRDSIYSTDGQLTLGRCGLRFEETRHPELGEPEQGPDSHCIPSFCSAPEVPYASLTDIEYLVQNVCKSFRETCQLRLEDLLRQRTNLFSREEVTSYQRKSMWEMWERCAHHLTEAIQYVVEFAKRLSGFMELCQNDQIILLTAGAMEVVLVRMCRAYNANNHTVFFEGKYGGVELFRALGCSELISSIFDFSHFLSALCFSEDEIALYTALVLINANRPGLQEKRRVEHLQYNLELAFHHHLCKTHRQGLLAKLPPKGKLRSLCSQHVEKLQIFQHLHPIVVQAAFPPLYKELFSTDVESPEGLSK
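In this cell-based reporter format, copper sulfate (700 uM final) drives Gal4–ROR gamma fusion expression from a metallothionein promoter in Drosophila Schneider cells; compounds preincubated 1 hr, reporter read after 20 hr at ambient temperature.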
TDP1 cell noCPT: qHTS for Inhibitors of human tyrosyl-DNA phosphodiesterase 1 (TDP1): qHTS in cells in absence of CPT | DT40 Tdp1-/- hTDP1 cells, no CPT, ATP luminescence, 48 h | 420,000 compounds, 15% hits | Potency, µM (top dose mostly 46.2 µM), without a hit: top-dose activity change, negative = growth inhibition, most hits filed as inhibitors | AID 686978, 2013; note: potency is the fitted concentration of half-maximal effect; nearly all actives have a fitted effect of over 55% in size
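Cells were dispensed at 400 per well, compounds added by pin tool, plates incubated ≥48 hr at 37 °C, then CellTiter-Glo added for 30 min at room temperature before luminescence reading. Line: DT40 Tdp1-/- complemented with hTDP1; camptothecin omitted.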
IL-1B inflam inh: qHTS for Inhibitors of Inflammasome Signaling: IL-1-beta AlphaLISA Primary Screen; THP-1 LPS/ATP IL-1B secretion, AlphaLISA, 16 h; stronger effect = lower value; 360,000 compounds, 4.7% hits; activity change, % at 57.5 µM; AID 743279, 2014; in the data active = activity change below about -50%; inconclusive = mostly about -30% to -49%
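Secreted IL-1B measured by AlphaLISA bead assay after 16 h compound exposure of THP-1 cells; compounds (final up to 57.5 uM) added 1 h before LPS (250 ng/mL) and ATP (1.25 mM) stimulation; lower signal means less secretion.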
LDHA inh: qHTS assay for inhibitors of human lactate dehydrogenase | purified LDHA, NADH/diaphorase-resazurin fluorescence; stronger effect = lower value | AID 1347041, 2019 | activity change, % (values are at about 110 or 230 µM) | 480,000 compounds, 0.15% hits; in the data active = activity change below about -30%; inconclusive = mostly about -25% to -30%;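 note: plate controls were DMSO wells for no effect and wells without enzyme for full effect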
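Enzyme activity of human lactate dehydrogenase 5 (2 nM; 0.06 mM NADH, 0.2 mM pyruvate, 5 min, RT) is measured via a resazurin/diaphorase fluorescence readout of residual NADH.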
VP16 counter: VP16 counterscreen qHTS for inhibitors of ROR gamma transcriptional activity. Drosophila S2 Gal4-VP16 UAS-luciferase, luminescence, 20 h. Potency, µM (top dose mostly 53.6 µM), for inactives: top-dose activity, negative = inhibition, hits mostly inhibitors. 310,000 compounds, 3.5% hits. AID 2546, 2010;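 note: Gal4-VP16 expression switched on by copper sulfate through the metallothionein promoter; potency is the fitted concentration of half-maximal effect; nearly all actives have a fitted effect of over 50% in size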
DT40 TDP1 CPT: qHTS for Inhibitors of human tyrosyl-DNA phosphodiesterase 1 (TDP1): qHTS in cells in presence of CPT; chicken DT40 Tdp1-/-;hTDP1 cells + 20 nM CPT, ATP luminescence, 48 h; Potency, µM (top dose mostly 46.2 µM), for inactives: at the top dose activity change, negative = growth inhibition, hits mostly inhibitors; 420,000 compounds, 12% hits; AID 686979, 2013; note: potency is the fitted concentration of half-maximal effect; nearly all actives have a fitted effect of over 55% in size
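Chicken DT40 Tdp1-/- cells complemented with human TDP1, 400 cells/well, exposed to compounds plus 20 nM camptothecin for at least 48 h at 37 C; viability read as ATP content by CellTiter-Glo luminescence.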
* hit, by the source's call. Unless noted, calls come from the whole dose curve; as a rule, active = well fitted curve in the direction sought with a large enough effect; inconclusive = small, poorly fitted or top-dose-only effect, or another doubt; inactive = no such curve, though single readings can be large; an effect the other way counts as inactive or inconclusive. Unless noted, % is set by controls: 0 for no effect and ±100 for the full control effect.

Cc1cc(C)c2nc(C)cc(Nc3ccc(C(=O)N4CCOCC4)cc3)c2c1 was read as RORg inh -17%, TDP1 cell noCPT -23%, IL-1B inflam inh -65*, LDHA inh 2, VP16 counter -9% and DT40 TDP1 CPT 5%.
Screening O=C(CCn1cnc2onc(-c3ccc(F)cc3)c2c1=O)N1CCN(c2cccc(Cl)c2)CC1 returned TDP1 cell noCPT 16µM*, LDHA inh -2 and DT40 TDP1 CPT 16µM*.
For COc1ccc(CC(=O)Nc2ccc(O)c(-c3nc4ccccc4o3)c2)cc1 the results were LDHA inh -8.
O=c1ccc(S(=O)(=O)N2CCCC2)cn1Cc1ncc(-c2ccc(F)cc2)o1 was read as LDHA inh 11.
c1ccc(COc2ccc(-c3cc4nc(NCCCn5ccnc5)ccn4n3)cc2)cc1 was read as TDP1 cell noCPT 16µM*, IL-1B inflam inh -15, LDHA inh 4 and DT40 TDP1 CPT 23µM*.
For CCCCOC(=O)C(C)Oc1ccc2c(=O)c(-c3ccccc3OC)coc2c1 (stereo unspecified) the results were LDHA inh 4.
`COc1ccc(N(CC(=O)Nc2cccc(N(C)S(C)(=O)=O)c2)S(=O)(=O)c2ccc(C)cc2)cc1` gave RORg inh 27%, TDP1 cell noCPT inconclusive, IL-1B inflam inh 8, LDHA inh -9, VP16 counter -2% and DT40 TDP1 CPT inconclusive.
Cc1ccc(N(Cc2ccccc2)C(=O)c2ccc(F)c(S(=O)(=O)N3CCOCC3)c2)cc1 was read as TDP1 cell noCPT 23µM*, IL-1B inflam inh 9, LDHA inh -3 and DT40 TDP1 CPT inconclusive.
`O=C(CN1C(=O)NC2(CCCCC2)C1=O)Nc1cccc(Cl)c1Cl` gave TDP1 cell noCPT inconclusive, IL-1B inflam inh 5, LDHA inh -4 and DT40 TDP1 CPT -23%.
`COC(=O)/C=c1/s/c(=C(/C#N)C(=O)N2CCCCC2)n(-c2ccccc2)c1=O` gave RORg inh -4%, TDP1 cell noCPT inconclusive, IL-1B inflam inh 5, LDHA inh 6, VP16 counter 0% and DT40 TDP1 CPT -20%.
`CCC(C)NS(=O)(=O)c1ccc(N2C(=O)CCS2(=O)=O)cc1` (stereo unspecified) gave LDHA inh -2.
For CN1C(=O)NC(c2ccccc2)(C(F)(F)F)S/C1=C(/C#N)c1nnc(N2CCOCC2)n1-c1ccccc1 (stereo unspecified) the results were RORg inh 14µM*, TDP1 cell noCPT -4%, IL-1B inflam inh -22, LDHA inh -1, VP16 counter inconclusive and DT40 TDP1 CPT -2%.
CCN(CC)CCNc1nc(-n2nc(C)cc2C)nc2sc3c(c12)CC(C)(C)OC3 was read as RORg inh 2.2µM*, TDP1 cell noCPT 10µM*, IL-1B inflam inh -25, LDHA inh -3, VP16 counter inconclusive and DT40 TDP1 CPT inconclusive.
Screening CC(C)C(=O)NC(NC(=S)Nc1cccc2cccnc12)C(Cl)(Cl)Cl (stereo unspecified) returned RORg inh -42%, TDP1 cell noCPT 16µM*, IL-1B inflam inh 15, LDHA inh 7, VP16 counter -4% and DT40 TDP1 CPT 8.2µM*.
`COC(=O)[C@]12CCCCC=C1N(Cc1cccc3ccccc13)C(=O)[C@H](CC(=O)NCc1cccc(C(F)(F)F)c1)C2` gave TDP1 cell noCPT inconclusive, IL-1B inflam inh -73*, LDHA inh 2 and DT40 TDP1 CPT inconclusive.
Screening CCn1c(C)nc2cc(C(=O)NNC(=S)NC(=O)c3ccccc3)ccc21 returned RORg inh inconclusive, TDP1 cell noCPT 23µM*, IL-1B inflam inh 14, LDHA inh 0, VP16 counter 2% and DT40 TDP1 CPT inconclusive.
Screening N#CCc1ccc(NC(=O)c2cc(S(=O)(=O)N3CCOCC3)ccc2Cl)cc1 returned RORg inh 24%, TDP1 cell noCPT 18µM*, IL-1B inflam inh 23, LDHA inh -18, VP16 counter -3% and DT40 TDP1 CPT 16µM*.
`C[C@H](NC(c1ccc(F)cc1)c1ccc2cccnc2c1O)c1ccccc1` (stereo partly specified) gave LDHA inh 5.
`COc1ccc(C(C(=O)NC(C)(C)C)n2c(=O)c(-c3cc4ccccc4[nH]3)nc3ccccc32)cc1` (stereo unspecified) gave TDP1 cell noCPT inconclusive, IL-1B inflam inh -7, LDHA inh -4 and DT40 TDP1 CPT inconclusive.
CC(C)(C)NC(=O)C(c1ccncc1)n1c(=O)c(-c2cc3ccccc3[nH]2)nc2ccccc21 (stereo unspecified) was read as TDP1 cell noCPT 16µM*, IL-1B inflam inh -123*, LDHA inh 2 and DT40 TDP1 CPT 23µM*.
Cn1c(SCC(=O)Nc2sccc2C#N)nnc1-c1cccc(Cl)c1 was read as LDHA inh 3.
CCOCCCNC(=O)CCSc1ccccc1 was read as LDHA inh -21.
For CC(=O)N1CCCC1c1nc2ccccc2n1Cc1ccccc1 (stereo unspecified) the results were TDP1 cell noCPT -34%, LDHA inh -2 and DT40 TDP1 CPT 0%.
For CCOC(=O)c1ccc(NC(=O)c2ccc(=O)n(Cc3cccc(C)c3)c2)cc1 the results were TDP1 cell noCPT 16µM*, LDHA inh -19 and DT40 TDP1 CPT 21µM*.
Screening Cc1nnn(C23CC4CC(CC(C4)C2)C3)n1 returned RORg inh -21%, TDP1 cell noCPT -21%, IL-1B inflam inh -2, LDHA inh -9, VP16 counter 1% and DT40 TDP1 CPT -10%.
For COc1ccc(SCCN2CCN(CCc3ccccc3)CCC2=O)cc1 the results were RORg inh 10µM* and VP16 counter inconclusive.
Screening O=C(NCc1cccnc1)c1ccc2nc(-c3ccccc3)c(-c3ccccc3)nc2c1 returned LDHA inh -4.
`COc1ccccc1/C=C/C=N/NC(=O)c1ccncc1` gave RORg inh 5.6µM*, TDP1 cell noCPT -12%, IL-1B inflam inh -25, LDHA inh -4, VP16 counter 11µM* and DT40 TDP1 CPT 8%.
Screening Cc1ccc(-n2ncc3c(=O)n(CC(=O)N4CCCc5ccccc54)cnc32)cc1C returned RORg inh -21%, TDP1 cell noCPT 16µM*, IL-1B inflam inh -24, LDHA inh -2, VP16 counter -4% and DT40 TDP1 CPT inconclusive.
